In PubChem BioAssay (EPA / NIEHS):
Results filed as inconclusive are left out. Active and inactive are the calls of the source. The calls were made as follows, unless noted: active = hit-call score of the fitted dose curve at least 0.9, where 1 is the maximum; inactive = score below 0.9.

Legend:
[1] = ATG_PBREM_CIS: Attagene CIS-FACTORIAL HepG2 Assay for human Phenobarbital-responsive Enhancer Module (PBREM) (AID 2282955); settings: HepG2 PBREM cis-reporter, Attagene multiplexed transcription; actives raise or lower the signal
Outline: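 Multiplexed cis-reporter readout in human hepatoma HepG2 cells; PBREM-regulated transcript quantified after 24 h exposure by fluorescent RT-PCR fragment analysis. Signal changes up or down fitted relative to DMSO.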

[2] = molecular target: Paired box protein Pax-6 (Homo sapiens) (UniProt P26367); assay: ATG_Pax6_CIS: Attagene CIS-FACTORIAL HepG2 Assay for human Paired Box 6 (PAX6) (AID 2282956); settings: HepG2 CIS-FACTORIAL PAX6 reporter transcription, RNA readout; actives raise or lower the signal
Sequence of Paired box protein Pax-6 (Homo sapiens) (P26367 whole entry, looked up): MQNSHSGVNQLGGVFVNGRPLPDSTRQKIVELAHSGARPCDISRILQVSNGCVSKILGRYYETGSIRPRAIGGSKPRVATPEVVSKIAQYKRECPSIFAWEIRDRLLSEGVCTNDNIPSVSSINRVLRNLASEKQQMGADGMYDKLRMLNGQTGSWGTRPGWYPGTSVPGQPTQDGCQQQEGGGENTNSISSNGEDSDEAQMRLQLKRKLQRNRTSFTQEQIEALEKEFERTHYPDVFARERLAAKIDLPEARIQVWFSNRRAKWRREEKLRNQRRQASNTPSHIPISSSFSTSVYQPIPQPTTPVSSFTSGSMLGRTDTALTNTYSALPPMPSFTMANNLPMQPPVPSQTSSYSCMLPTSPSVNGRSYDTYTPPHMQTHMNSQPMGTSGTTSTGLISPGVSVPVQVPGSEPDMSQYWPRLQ
Outline: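 After twenty-four hours of chemical exposure, transfected HepG2 cells are harvested for RNA. Cis-promoter reporter transcripts are amplified, fluorescently labelled and sized by capillary electrophoresis, with gain and loss of signal scored against DMSO.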

[3] = ATG_PXRE_CIS: Attagene CIS-FACTORIAL HepG2 Assay for human Pregnane X Receptor Element (PXRE) (AID 2282957); settings: HepG2 Attagene CIS-FACTORIAL PXRE reporter, mRNA; actives raise or lower the signal
Outline: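 HepG2 cells transiently transfected with cis-element-driven multiplexed reporter units; after 24 h chemical exposure, reporter mRNA measured by RT-PCR, 6-FAM labelling, HpaI digestion and capillary electrophoresis. Bidirectional fitting relative to DMSO.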

[4] = ATG_PPRE_CIS: Attagene CIS-FACTORIAL HepG2 Assay for human Peroxisome Proliferator-activated Response Element (PPRE) (AID 2282958); settings: HepG2 PPRE cis-element reporter, Attagene transcription factor profiling; actives raise or lower the signal
Outline: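 DMSO served as negative control and baseline for bidirectional curve fitting. Signal came from PPRE-regulated reporter mRNA in HepG2 cells, measured 24 h post-dosing by RT-PCR, 6-FAM primer extension and capillary electrophoresis.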

[5] = ATG_RORE_CIS: Attagene CIS-FACTORIAL HepG2 Assay for human RAR-related Orphan Receptor Element (RORE) (AID 2282959); settings: HepG2 Attagene cis-factorial RORE reporter, mRNA; actives raise or lower the signal
Outline: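 Transfect HepG2 with MRTUs; treat 24 h; extract RNA; RT with oligo(dT); PCR with reporter-specific primers; 6-FAM primer extension; HpaI digest 2 h at 37 C; capillary electrophoresis. Fit vs DMSO, bidirectional.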

[6] = ATG_Sox_CIS: Attagene CIS-FACTORIAL HepG2 Assay for human SRY-box transcription factor (SOX) (AID 2282960); settings: HepG2 Attagene cis-factorial SOX reporter, mRNA; actives raise or lower the signal
Outline: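 Fluorescence-labelled cDNA fragments from reporter transcripts, sized by CE, give the signal. Cells: HepG2, transiently transfected with cis-regulated reporter units. Exposure 24 h; DMSO negative control; bidirectional curve fitting.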

[7] = ATG_SREBP_CIS: Attagene CIS-FACTORIAL HepG2 Assay for human Sterol Regulatory Element Binding (SREBP) (AID 2282962); settings: HepG2 Attagene cis-factorial SREBP reporter, mRNA; actives raise or lower the signal
Outline: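 Twenty-four hours after chemical dosing of transfected HepG2 cultures, reporter RNA was converted to cDNA, amplified, end-labelled with 6-FAM and resolved by capillary electrophoresis. Responses were fitted relative to DMSO.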

[8] = molecular target: Signal transducer and activator of transcription 3 (Homo sapiens) (UniProt P40763); assay: ATG_STAT3_CIS: Attagene CIS-FACTORIAL HepG2 Assay for human Signal Transducer and Activator of Transcription 3 (STAT3) (AID 2282963); settings: HepG2, Attagene cis-factorial STAT3 reporter transcription; actives raise or lower the signal
Sequence of Signal transducer and activator of transcription 3 (Homo sapiens) (P40763 whole entry, looked up): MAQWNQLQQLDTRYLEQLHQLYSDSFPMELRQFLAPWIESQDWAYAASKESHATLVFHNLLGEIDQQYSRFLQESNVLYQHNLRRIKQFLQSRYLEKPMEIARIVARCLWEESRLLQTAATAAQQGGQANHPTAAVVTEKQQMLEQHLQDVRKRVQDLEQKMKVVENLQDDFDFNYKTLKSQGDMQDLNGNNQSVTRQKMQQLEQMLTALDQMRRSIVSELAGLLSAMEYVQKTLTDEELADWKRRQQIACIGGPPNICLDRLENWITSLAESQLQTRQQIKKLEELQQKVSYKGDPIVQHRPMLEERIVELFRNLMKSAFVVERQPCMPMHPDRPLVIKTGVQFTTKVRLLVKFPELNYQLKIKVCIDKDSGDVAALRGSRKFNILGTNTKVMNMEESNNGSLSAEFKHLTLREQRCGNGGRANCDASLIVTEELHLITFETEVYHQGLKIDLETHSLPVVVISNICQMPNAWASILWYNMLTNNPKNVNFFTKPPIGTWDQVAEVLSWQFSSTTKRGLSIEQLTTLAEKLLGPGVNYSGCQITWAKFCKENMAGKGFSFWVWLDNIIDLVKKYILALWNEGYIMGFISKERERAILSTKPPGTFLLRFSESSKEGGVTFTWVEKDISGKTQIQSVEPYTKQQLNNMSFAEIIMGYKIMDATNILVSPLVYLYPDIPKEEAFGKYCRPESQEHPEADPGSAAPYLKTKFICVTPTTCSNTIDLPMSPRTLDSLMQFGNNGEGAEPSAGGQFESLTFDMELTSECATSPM
Outline: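 HepG2 cells transiently transfected with multiple cis-element-driven reporter units report endogenous transcription factor activity. After 24 h compound exposure, reporter mRNA is measured by RT-PCR, 6-FAM labelling, HpaI digestion and capillary electrophoresis. Fitted bidirectionally versus DMSO.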

[9] = ATG_TA_CIS: Attagene CIS-FACTORIAL HepG2 Assay for human TA Basal Promoter (AID 2282964); settings: HepG2 Attagene CIS-factorial TA basal promoter reporter; actives raise or lower the signal
Outline: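 Transient MRTU transfection of HepG2 preceded 24 h compound exposure. Reporter mRNA levels were then read by RT-PCR with capillary electrophoresis, and this background-control endpoint was fitted bidirectionally to DMSO.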

[10] = ATG_TCF_b_cat_CIS: Attagene CIS-FACTORIAL HepG2 Assay for human T-Cell-Factor with beta-catenin (TCF/b-cat) (AID 2282965); settings: HepG2 TCF/beta-catenin cis-reporter transcription, actives raise or lower the signal
Outline: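 Cells of the HepG2 line carry transiently transfected reporter units whose promoters respond to endogenous factors. Twenty-four hours post-dosing, reporter mRNA induction is measured by fluorescent RT-PCR and capillary electrophoresis, with DMSO as baseline.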

[11] = ATG_TAL_CIS: Attagene CIS-FACTORIAL HepG2 Assay for human TAL Basal Promoter (AID 2282966); settings: HepG2 Attagene cis-factorial TAL promoter reporter; actives raise or lower the signal;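 also: background control endpoint measuring basal TAL promoter reporter mRNA not a specific factor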
Outline: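 HepG2 cells transiently transfected with multiplexed cis-promoter reporter units, dosed 24 h. Reporter mRNA quantified by RT-PCR, 6-FAM labelling, HpaI digestion and capillary electrophoresis; TAL basal promoter serves as background control, fitted bidirectionally versus DMSO.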

[12] = ATG_TGFb_CIS: Attagene CIS-FACTORIAL HepG2 Assay for human Transforming Growth Factor (TGF) (AID 2282967); settings: HepG2 Attagene CIS TGFb reporter, mRNA transcription; actives raise or lower the signal
Outline: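 After a 24-hour incubation with compound, transfected HepG2 cells were lysed for RNA; reporter cDNA was amplified, fluorescently end-labeled and separated by CE. DMSO served as baseline for bidirectional fits.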

[13] = ATG_VDRE_CIS: Attagene CIS-FACTORIAL HepG2 Assay for human Vitamin D Receptor Element (VDRE) (AID 2282968); settings: HepG2 VDRE cis-reporter transcription, actives raise or lower the signal
Outline: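 Transiently transfected HepG2 cells carrying cis-regulated reporter transcription units were exposed for 24 h. Reporter mRNA was measured by RT-PCR with fluorescent labelling and capillary electrophoresis, and fitted in both directions against DMSO.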

[14] = molecular target: X-box-binding protein 1 (Homo sapiens) (UniProt P17861); assay: ATG_Xbp1_CIS: Attagene CIS-FACTORIAL HepG2 Assay for human X-box Binding Protein 1 (XBP1) (AID 2282972); settings: HepG2 XBP1 cis-element reporter, Attagene multiplex; actives raise or lower the signal
Sequence of X-box-binding protein 1 (Homo sapiens) (P17861 whole entry, looked up): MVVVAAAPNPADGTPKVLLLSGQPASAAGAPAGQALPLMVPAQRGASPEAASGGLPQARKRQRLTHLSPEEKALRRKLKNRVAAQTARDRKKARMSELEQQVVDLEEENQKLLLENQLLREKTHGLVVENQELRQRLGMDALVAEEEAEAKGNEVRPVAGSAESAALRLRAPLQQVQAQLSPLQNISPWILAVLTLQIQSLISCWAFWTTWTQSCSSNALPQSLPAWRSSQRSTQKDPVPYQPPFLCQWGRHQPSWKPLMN
Outline: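 After a 24-hour chemical exposure of HepG2 cells carrying cis-regulated reporters, reporter mRNA levels are assessed. Quantification uses RT-PCR, 6-FAM labelling and capillary electrophoresis. Gain- or loss-of-signal is fitted against DMSO.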

[15] = ATG_M_19_TRANS: Attagene TRANS-FACTORIAL HepG2 Assay for M19 Transcription Factor (Internal Marker) (AID 2282974; active = hit-call score of the fitted dose curve at least 0.9, where 1 is the maximum); settings: HepG2 Attagene TRANS-FACTORIAL M19 internal marker reporter
Outline: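 Multiplexed TRANS format: HepG2 liver cells bearing transient GAL4-UAS reporter units, chemical treatment 24 h, reporter transcripts quantified by RT-PCR plus capillary electrophoresis. DMSO defines baseline.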

[16] = ATG_GAL4_TRANS: Attagene TRANS-FACTORIAL HepG2 Assay for GAL4 (Internal Marker) (AID 2282976; active = hit-call score of the fitted dose curve at least 0.9, where 1 is the maximum); settings: HepG2 Attagene TRANS GAL4 internal marker reporter
Outline: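 Background-control readout: GAL4-UAS reporter transcript in transiently transfected HepG2 cells after 24 h compound exposure. Measured by RT-PCR, 6-FAM primer extension, HpaI digest and capillary electrophoresis; gain-of-signal fit versus DMSO.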

[17] = molecular target: Transcription factor Sp1 (Homo sapiens) (UniProt P08047); assay: ATG_Sp1_CIS: Attagene CIS-FACTORIAL HepG2 Assay for human Specificity Protein 1 (Sp1) (AID 2282961); settings: HepG2 Sp1 cis-reporter transcription, actives raise or lower the signal
Sequence of Transcription factor Sp1 (Homo sapiens) (P08047 whole entry, looked up): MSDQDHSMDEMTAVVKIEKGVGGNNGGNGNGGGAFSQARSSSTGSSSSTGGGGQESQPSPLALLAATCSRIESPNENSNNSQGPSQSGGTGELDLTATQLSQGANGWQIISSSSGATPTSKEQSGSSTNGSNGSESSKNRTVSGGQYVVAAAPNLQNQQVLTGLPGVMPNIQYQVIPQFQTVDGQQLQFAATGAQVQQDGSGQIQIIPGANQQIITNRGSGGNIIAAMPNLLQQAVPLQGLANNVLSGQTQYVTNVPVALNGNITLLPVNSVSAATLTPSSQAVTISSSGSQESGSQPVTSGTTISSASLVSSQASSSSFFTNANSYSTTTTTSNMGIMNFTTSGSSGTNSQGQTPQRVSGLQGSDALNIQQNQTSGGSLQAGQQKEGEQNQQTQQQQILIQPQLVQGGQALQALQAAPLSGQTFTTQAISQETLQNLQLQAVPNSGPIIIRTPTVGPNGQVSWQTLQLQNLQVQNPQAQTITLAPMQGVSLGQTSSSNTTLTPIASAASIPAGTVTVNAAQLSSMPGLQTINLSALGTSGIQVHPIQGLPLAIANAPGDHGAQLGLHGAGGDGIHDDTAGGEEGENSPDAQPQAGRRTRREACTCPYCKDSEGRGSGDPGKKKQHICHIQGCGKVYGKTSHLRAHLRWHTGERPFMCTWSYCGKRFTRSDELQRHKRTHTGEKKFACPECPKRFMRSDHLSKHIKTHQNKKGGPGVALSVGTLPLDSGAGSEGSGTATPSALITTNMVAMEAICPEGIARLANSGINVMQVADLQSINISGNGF
Outline: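 Chemicals are dosed onto HepG2 cells transfected with multiple cis-promoter reporter constructs, and after 24 h reporter RNA is reverse-transcribed, PCR-amplified and resolved by capillary electrophoresis for fluorescence quantitation; activity is scored up or down against DMSO.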

[18] = molecular target: Steroid hormone receptor ERR1 (Homo sapiens) (UniProt P11474); assay: ATG_ERRa_TRANS: Attagene TRANS-FACTORIAL HepG2 Assay for human Estrogen-Related Receptor alpha (ERRa) (AID 2282971; active = hit-call score of the fitted dose curve at least 0.9, where 1 is the maximum); settings: HepG2 Attagene TRANS reporter, ERRa transactivation
Sequence of Steroid hormone receptor ERR1 (Homo sapiens) (P11474 whole entry, looked up, the tested form may be a part): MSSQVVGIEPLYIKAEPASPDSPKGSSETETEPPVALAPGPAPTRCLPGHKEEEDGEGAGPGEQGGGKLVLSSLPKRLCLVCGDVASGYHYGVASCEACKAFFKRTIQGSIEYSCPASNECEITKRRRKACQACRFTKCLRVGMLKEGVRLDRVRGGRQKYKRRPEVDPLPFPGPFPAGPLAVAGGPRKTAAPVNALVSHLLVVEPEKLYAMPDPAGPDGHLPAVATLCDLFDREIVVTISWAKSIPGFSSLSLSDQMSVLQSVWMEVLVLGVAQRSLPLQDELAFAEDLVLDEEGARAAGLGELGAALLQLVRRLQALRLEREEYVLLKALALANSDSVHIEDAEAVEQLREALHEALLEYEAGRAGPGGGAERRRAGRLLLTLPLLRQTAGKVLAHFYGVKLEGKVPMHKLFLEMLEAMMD
Outline: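 HepG2 cells transiently transfected with GAL4-UAS reporter units and chimeric NR-Gal4 constructs; after 24 hour compound incubation, reporter mRNA quantified by RT-PCR, fluorescent labelling and capillary electrophoresis, gain of signal versus DMSO.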

[19] = molecular target: Nuclear receptor subfamily 1 group I member 3 (Homo sapiens) (UniProt Q14994); assay: ATG_CAR_TRANS: Attagene TRANS-FACTORIAL HepG2 Assay for human Constitutive Androstane Receptor (CAR) (AID 2282969; active = hit-call score of the fitted dose curve at least 0.9, where 1 is the maximum;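 also: activators raise reporter mRNA above DMSO so AC50 marks induction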); settings: HepG2 Attagene TRANS-FACTORIAL CAR reporter
Sequence of Nuclear receptor subfamily 1 group I member 3 (Homo sapiens) (Q14994 whole entry, looked up, the tested form may be a part): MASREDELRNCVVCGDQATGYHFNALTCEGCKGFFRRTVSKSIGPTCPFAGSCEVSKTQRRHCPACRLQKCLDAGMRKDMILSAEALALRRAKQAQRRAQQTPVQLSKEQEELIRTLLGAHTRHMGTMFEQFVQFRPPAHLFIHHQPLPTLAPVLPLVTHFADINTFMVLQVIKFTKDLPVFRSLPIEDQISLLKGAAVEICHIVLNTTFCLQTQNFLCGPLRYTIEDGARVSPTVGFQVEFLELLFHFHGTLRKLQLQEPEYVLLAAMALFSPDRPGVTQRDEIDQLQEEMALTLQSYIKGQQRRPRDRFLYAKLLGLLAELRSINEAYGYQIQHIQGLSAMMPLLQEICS
Outline: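 HepG2 cells transiently transfected with GAL4-UAS reporter units; TRANS format reads activity of exogenous chimeric NR-Gal4 protein. After 24 h dosing, reporter mRNA quantified by RT-PCR, 6-FAM labelling and capillary electrophoresis; gain of signal fitted against DMSO.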

[20] = molecular target: Estrogen receptor (Homo sapiens) (UniProt P03372); assay: ATG_ERa_TRANS: Attagene TRANS-FACTORIAL HepG2 Assay for human Estrogen Receptor alpha (ERa) (AID 2282970; active = hit-call score of the fitted dose curve at least 0.9, where 1 is the maximum); settings: HepG2 Attagene TRANS ERa GAL4 reporter, mRNA
Sequence of Estrogen receptor (Homo sapiens) (P03372 whole entry, looked up, the tested form may be a part): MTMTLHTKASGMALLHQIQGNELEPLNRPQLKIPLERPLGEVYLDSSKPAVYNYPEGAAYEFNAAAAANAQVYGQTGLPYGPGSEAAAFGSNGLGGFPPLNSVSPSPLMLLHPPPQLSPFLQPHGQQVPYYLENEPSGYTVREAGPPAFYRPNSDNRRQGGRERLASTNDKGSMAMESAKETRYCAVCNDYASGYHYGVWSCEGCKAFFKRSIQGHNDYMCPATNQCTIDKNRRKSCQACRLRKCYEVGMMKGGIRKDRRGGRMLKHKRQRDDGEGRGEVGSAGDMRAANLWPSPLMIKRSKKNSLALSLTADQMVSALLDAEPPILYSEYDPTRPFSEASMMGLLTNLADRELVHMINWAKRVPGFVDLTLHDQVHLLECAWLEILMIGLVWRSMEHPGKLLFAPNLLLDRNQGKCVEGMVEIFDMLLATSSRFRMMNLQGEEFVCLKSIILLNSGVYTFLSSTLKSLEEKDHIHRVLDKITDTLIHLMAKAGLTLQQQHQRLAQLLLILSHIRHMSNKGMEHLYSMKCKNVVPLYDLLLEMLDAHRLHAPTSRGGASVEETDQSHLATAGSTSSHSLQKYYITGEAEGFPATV
Outline: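 HepG2 cells transiently transfected with multiplexed GAL4-UAS reporter units read out chimeric NR-Gal4 activity. After 24 h compound exposure, reporter mRNA was quantified by RT-PCR, 6-FAM labeling, HpaI digestion and capillary electrophoresis, relative to DMSO.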

Measured: AC50

CNC(=C[N+](=O)[O-])NCCSCc1ccc(CN(C)C)o1
not listed: [17] | [18] | [19] | [20]
inactive: all other assays above

CCOC(=O)C(=O)OCC
not listed: [4] | [19] | [20]
inactive: all other assays above

CC1=CC(C)C(C=O)C(C)C1 (stereo not given) (tested in a mixture with another compound)
active: [3] 15.9 µM | [13] 28.8 µM
not listed: [4] | [15] | [16] | [18]
inactive: all other assays above

COc1ccccc1NC(=O)CC(C)=O
active: [3] 34.2 µM | [13] 68.2 µM
not listed: [4] | [14] | [18] | [20]
inactive: all other assays above

C[C@H](CCC(=O)O)[C@H]1CC[C@H]2[C@@H]3CC[C@@H]4C[C@H](O)CC[C@]4(C)[C@H]3CC[C@]12C
inactive: [1] | [4] | [5] | [6] | [7] | [8] | [11] | [19]
active: [2] 27.5 µM | [3] 3.75 µM | [10] 35.1 µM | [12] 43 µM | [13] 17.7 µM

CC(=O)CCC(=O)O
active: [3] 63.8 µM
not listed: [4] | [14] | [16] | [18] | [20]
inactive: all other assays above

CC(C)Cc1ccc(C(C)C(=O)O)cc1 (stereo not given)
active: [20] 36.4 µM
not listed: [4] | [13]
inactive: all other assays above

O=c1cc(-c2ccc(O)cc2)oc2cc(O)cc(O)c12
active: [2] 21.7 µM | [3] 14 µM | [4] 26.7 µM | [14] 16.2 µM
not listed: [5] | [12] | [13] | [16] | [18] | [20]
inactive: all other assays above
